Screening results as filed in PubChem BioAssay.
TWEAK Fn14 block – blocks TWEAK-Fn14 interaction in a reporter cell assay | actives 2% (n = 360,000) | inhibition, % at 10 µM | AID 1159606 | TWEAK-stimulated Fn14 reporter cells, luciferase luminescence, 8 h; in the data active means inhibition above about 50%
KKLEB cytotox – counter-screen for CF NF-kB inhibitors: cytotoxicity; KKLEB CF airway cells viability, ATPlite luminescence, overnight; active compounds read low; cells stimulated with P. aeruginosa culture filtrate; activity change (cytotoxicity), % at 5 µM; actives 0.36% (n = 360,000);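 active means corrected activity change at or below -50% at 5 µM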
CF NFkB block – inhibitors of cystic fibrosis induced NF-kB; inhibition, % at 5 µM; KKLEB NF-kB-GFP reporter, PAF-induced, GFP fluorescence overnight; actives 0.86% (n = 360,000);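 active means at least 50% inhibition at 5 µM, scaled per plate between neutral and stimulator controls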;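 further: PAF is a Pseudomonas aeruginosa culture filtrate used as stimulus; plate controls were PAF-stimulated DMSO wells for no effect and unstimulated DMSO wells for full effect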
TROY signal inh – blocks TROY-dependent signaling in reporter cells; Q293 LMP1-TROYcd NF-kB luciferase reporter, 4 h; inhibition, % at 10 µM; actives 0.98% (n = 360,000); AID 1347056;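 active means compounds whose plate-normalised and pattern-corrected inhibition of the luciferase reporter signal at the single screening dose is 50% or more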
Peg3 prom inh – inhibitors of Peg3 promoter; inhibition, % at 20 µM; AID 588405; actives 1.7% (n = 360,000); HeLa PEG-Prom luciferase reporter, luminescence, overnight;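 active means inhibition of at least 50% at 20 µM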
HIF-2a block – inhibitors of HIF-2a | 786-0 RCC cells HIF-2a reporter, luciferase luminescence, overnight | inhibition, % at 18.8 µM | actives 0.72% (n = 360,000) | AID 624352;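 active means inhibition of the luminescence signal of 40% or more relative to plate controls, in a single-dose primary screen at 18.75 µM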
An asterisk follows results filed as active; . = not tested or not shown. Most compounds without a hit are left out; they make up all but 3.9% or so of the library.

SMILES | TWEAK Fn14 block | KKLEB cytotox | CF NFkB block | TROY signal inh | Peg3 prom inh | HIF-2a block
COc1cccc2c1C1COC3C4CC(C(=O)O)C(C(C2)N13)N4C (configuration not stated) | 60.9* | -6.2 | -7.6 | 30.2 | -17.0 | 16.0
CCN(CC)S(=O)(=O)c1ccc(N2CCCC2)c(C(=O)OCC(=O)N2CCCC2)c1 | 1.2 | -3.8 | 7.1 | 11.0 | 1.4 | -9.8
O=C1C(Nc2ccccc2)=C(N2CCCCC2)C(=O)c2ccccc21 | 21.5 | 3.5 | 16.2 | -36.7 | 33.8 | -0.8
CCCc1cc(=O)oc2cc(OC(C)C(=O)NCc3ccccn3)c(Cl)cc12 (configuration not stated) | -11.0 | -15.7 | -0.9 | 7.6 | 6.5 | 7.9
Cc1nc(SCc2nc3ccc(Cl)cc3[nH]2)c2oc3ccccc3c2n1 | -12.6 | 4.5 | -16.6 | 17.2 | 7.9 | 8.5
CCCCCc1cc(=O)oc2c(C(CCN3CCCC(C)C3)c3ccc4c(c3)OCO4)c(OC)cc(OC)c12 (configuration not stated) | 43.1 | -1.0 | 20.7 | -3.3 | 98.1* | 15.2
COc1ccccc1N1CCN(CCCCN2C(=O)C3CCCN3C2=O)CC1 (configuration not stated) | -3.8 | 3.5 | 6.7 | 15.2 | 11.1 | 19.3
Oc1cccc2c(NC(=S)Nc3ccc(OC(F)F)cc3)cccc12 | 90.8* | 14.3 | -0.5 | 47.6 | -153.0 | -158.1
COc1ccc(/C=N\NC(=O)C2CCCC2)cc1Br | -57.0 | 4.0 | -2.4 | -26.3 | -147.4 | -162.6
Cn1c(=O)oc2cc(S(=O)(=O)Nc3ccc4c(c3)OCCO4)ccc21 | 65.5* | 6.7 | 5.5 | 5.1 | 26.7 | 17.8
CC(/C=C1\SC(=S)N(CCC(=O)Nc2ccccc2O)C1=O)=C\c1ccccc1 | 3.6 | -5.2 | 25.0 | -1.8 | 25.3 | 2.6
C=C(C)CN(CC)c1nc(N)c2c(N)nc3c(c2c1C#N)CC(=O)N3C12CC3CC(CC(C3)C1)C2 | 8.8 | -30.8 | 34.8 | 22.0 | 15.3 | 5.3
C1CCC(C(CC2CCCCN2)C2CCCCC2)CC1 (configuration not stated) | -12.1 | -17.1 | 10.3 | -4.1 | 104.0* | -24.8
CN1CCN(CCC(=O)Nc2ccccc2Cl)CC1 | -4.4 | -3.0 | 9.8 | 8.4 | 9.2 | 10.0
CC(=O)c1ccc(OCC(C)Oc2ccc(C#N)cc2)cc1 (configuration not stated) | -8.8 | -10.0 | 14.9 | 13.4 | 2.9 | 11.7
CCc1ccc(-c2csc(NC(=O)c3cccnc3)n2)cc1 | 60.9* | 11.9 | -32.9 | 20.9 | -88.6 | -56.4
CCCOc1ccc(-c2cn3ccccc3n2)cc1 | 2.3 | -37.7 | 5.0 | -31.9 | -149.6 | -182.9
COc1ccc(-c2nnc(N(C)C(=O)c3ccno3)s2)cc1 | 50.1* | 4.1 | -8.6 | . | -220.0 | -178.5
Cc1ccc(S(=O)(=O)N2[C@@H](Cc3ccccc3)CO[C@H]2CC(=O)c2ccc(F)cc2)cc1 | . | . | . | . | . | -10.2
COc1cc(C2Oc3ccccc3C=C2[N+](=O)[O-])cc(OC)c1OC (configuration not stated) | -13.6 | -13.8 | -28.6 | -0.2 | 52.0* | 32.0
COc1ccc(N2CCN(C(=O)CSc3ncccc3-c3nc4ccccc4[nH]3)CC2)cc1 | 32.3 | 9.3 | -18.8 | 4.3 | -10.1 | -11.3
Cc1cc(/C=C2/NC(=O)N(c3ccccc3)C2=O)c(C)n1C(C)C | 60.2* | 14.3 | -11.4 | 47.8 | -144.3 | -125.9
NC(Cc1ccc(C(F)(F)F)cc1)c1csc(Nc2nccc(C(F)(F)F)n2)n1 (configuration not stated) | -15.1 | -9.8 | -4.1 | 3.7 | 92.4* | 15.1
CCCSc1cc(NCCOC(=O)CCC)c([N+](=O)[O-])c2nonc12 | 21.3 | -1.9 | -5.9 | 19.4 | 56.1* | 13.7
Cc1cc(C)nc(Nc2nc(C(N)Cc3ccc(Cl)cc3)cs2)n1 (configuration not stated) | -33.5 | -2.2 | 11.2 | 4.5 | 91.9* | 10.0
SMILES | TWEAK Fn14 block | KKLEB cytotox | CF NFkB block | TROY signal inh | Peg3 prom inh | HIF-2a block
CN(C)CCCN(C(=O)CCc1ccccc1)c1nc2ccc(Br)cc2s1 | -8.5 | -20.6 | 23.8 | 10.7 | 106.4* | -2.6
COc1cc(N=CC2=C(O)c3ccccc3C2=O)cc(OC)c1 | -24.7 | 1.4 | 21.7 | -80.3 | -175.5 | -165.8
CCN1C(=O)[C@H]2[C@@H](c3ccc(OC)cc3)N[C@]3(CCCN(CCC(C)C)C3=O)[C@H]2C1=O | -9.8 | 4.9 | 6.9 | -0.1 | -3.0 | 0.4
CCN1/C(=C/c2ccc3cc(C)ccc3[n+]2CC)Sc2ccc3sccc3c21 | 32.5 | 9.7 | -136.7 | 29.4 | 110.7* | 27.4
COc1ccc(NC(=O)CCCC(=O)NCCc2ccc(OC)c(OC)c2)cc1 | 88.8* | 16.6 | -13.8 | -13.1 | 7.9 | 16.6
C=CCSc1nc2c(cnn2-c2ccc(C)c(C)c2)c(=O)[nH]1 | 6.9 | 9.1 | -5.0 | -19.2 | -3.9 | 9.8
CN(C)CCCN1C(=O)c2cccc3c([N+](=O)[O-])ccc(c23)C1=O | 7.9 | 4.1 | 0.1 | -57.8 | 90.5* | 19.7
COc1ccccc1NC(=O)c1c(C)cc(=O)oc1C | 59.7* | -23.6 | 29.3 | -10.1 | 8.7 | -15.4
Cc1cc(C(=O)NCCC2=CCCCC2)ccc1[N+](=O)[O-] | -1.8 | -12.7 | 13.1 | -72.4 | -272.9 | -244.0
CCc1nc2ccc(C(=O)NCc3cccs3)cn2c1N(CC)Cc1cccc(Br)c1 | 9.6 | 3.6 | -11.5 | 13.3 | 56.6* | 7.1
Oc1c(CN2CCOCC2)cc(CN2CCOCC2)c(O)c1O | 52.2* | 9.9 | 18.7 | 5.0 | 3.7 | 3.2
Cc1ccccc1OCC(=O)N/N=C/c1cccc(Oc2ccc([N+](=O)[O-])cc2[N+](=O)[O-])c1 | 63.1* | 1.3 | -29.8 | 30.1 | 12.6 | 8.6
O=C(c1cc(Cl)ccc1Cl)N1CCN(c2ccccn2)CC1 | 13.1 | 5.9 | -1.1 | 13.5 | 1.2 | -2.7
COC(=O)N1C(=O)[C@](c2ccccc2)(C(C)C)N1C(=O)OC | 26.0 | -1.6 | 36.4 | -5.3 | 24.3 | 31.6
O=C(Cc1ccc(Cl)cc1)NCCc1c[nH]c2ccccc12 | 6.6 | -4.8 | 13.5 | 0.2 | 4.7 | 0.8
COc1cccc(NC(=O)N2CCc3nc(Nc4cc(Cl)cc(Cl)c4)ncc3C2)c1 | 12.8 | -6.3 | 19.1 | -0.1 | 27.6 | -47.8
COc1ccc(-n2ncc3c(SCC(=O)N4CCN(c5ccccc5OC)CC4)ncnc32)cc1 | 54.9* | -10.6 | -8.7 | 6.1 | -1.7 | -29.6
O=C(Nc1nc(-c2ccccn2)cs1)c1ccc(-c2ccccc2F)o1 | -9.7 | -9.6 | -26.0 | -64.7 | 68.5* | -88.5
CC(O)C(=O)N/N=C/c1cccc2ccccc12 (configuration not stated) | 0.6 | 0.6 | 3.6 | -7.5 | -21.1 | -16.3
CC1(C(=O)Nc2cccc(C#N)c2)CCN1C(=O)Cc1ccc(-c2ccccc2)cc1 (configuration not stated) | 57.0* | -3.6 | 24.6 | 22.8 | 28.8 | 17.7
CCOc1ccc(NC(=O)NNC(=O)c2cc3ccccc3cc2O)cc1 | 54.8* | -5.8 | 11.6 | 52.3* | 0.6 | 11.5
CC1CN(C(=O)CCC(=O)N2CCCCC2)c2cc(Cl)ccc2O1 (configuration not stated) | 20.1 | 1.9 | -12.9 | -0.7 | -19.4 | 5.0
Cc1[nH]c2c(ccc3ccccc32)c1C1C(CCN)C1(C)C (configuration not stated) | 21.4 | -25.0 | 4.6 | 4.7 | 100.1* | 1.5
CC(=O)OCC(=O)C1(O)CCC2C3CCC4=CC(=O)CCC4(C)C3(F)C(O)CC21C (configuration not stated) | 3.0 | 35.6 | 74.8* | 18.6 | 5.4 | 22.7
